Drawing on PubChem BioAssay (NCI), this text covers growth for 15 molecules.

The panel holds about 83,000 compounds, 20% with a hit somewhere; the sample as a whole holds those more often.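 A percent growth of 40 corresponds to 60% growth inhibition; 0 means no net growth; -100 means all cells died. Active threshold: below 10.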 A number with no mark means an inactive call. Activity calls are given as the source filed them.

Among the test systems are T-47D breast; BT-549 breast; MDA-MB-435 melanoma; SW-620 colon; MCF7 breast; HCT-116 colon; HCC-2998 colon; KM12 colon.
What all share (test): NCI-60 one-dose screen, 48 h (100 = growth as untreated, 0 = no growth, -100 = all killed)
What all share (conditions): 10 µM

Consider `CCC(CC)n1c(C)cc(=O)n1C(CC)CC`, for which the growth in the test on T-47D breast is 105%; in the test with BT-549 breast, 122%; in the test on MDA-MB-435 melanoma it was 102%; in the test with SW-620 colon, 105%; with MCF7 breast it was 105%; in the test with HCT-116 colon it was 105%. Also, the figures for the growth with HCC-2998 colon and in the test with KM12 colon were 105% and 115%, respectively.
Take `O=C(O)Cc1ccc(O)c(O)c1`: the growth is 83.2% with T-47D breast; 88.3% in the test on BT-549 breast; 103% in the test with MDA-MB-435 melanoma; 103% in the test with SW-620 colon; 91% with MCF7 breast; 105% in the test with HCT-116 colon. In addition, the growth was 92.2% in the test on HCC-2998 colon and 98.6% in the test with KM12 colon.
For the molecule `CC[N+](CC)=c1ccc2nc3c(cc(NCc4ccccc4)c4ccccc43)oc-2c1`, the growth was -55.9% (active) in the test with T-47D breast; 39.4% in the test on BT-549 breast; -98.9% (active) with MDA-MB-435 melanoma; -82.5% (active) in the test with SW-620 colon; -82.2% (active) in the test on MCF7 breast; -35.6% (active) with HCT-116 colon. Moreover, the growth is -94.8% (active) in the test on HCC-2998 colon and -88.6% (active) in the test on KM12 colon.
As to `O=C(Nc1cc(Cl)cc2c1-c1ccc(Cl)cc1C2O)C(Cl)Cl` (stereo not given), the growth is 54.1% in the test on T-47D breast; 95.3% in the test on BT-549 breast; 79.2% in the test on MDA-MB-435 melanoma; 79.5% in the test on SW-620 colon; 64.5% in the test with MCF7 breast; 51.1% with HCT-116 colon. Besides, the results for the growth in the test on HCC-2998 colon and in the test on KM12 colon were 95.2% and 76.4%, respectively.
In the case of `COc1ccc(-c2n[nH]nc2-c2cc(OC)c(OC)c(OC)c2)cc1`, the growth in the test on T-47D breast is 21.9%; with BT-549 breast it was 13.6%; in the test on MDA-MB-435 melanoma, 4.87% (active); in the test on SW-620 colon, 19.7%; in the test with MCF7 breast, 19.7%; in the test on HCT-116 colon, 6.27% (active). The growth is 14.2% in the test on HCC-2998 colon and 0.0603% (active) in the test on KM12 colon.
Regarding `COc1cc(-c2nn(-c3cccc(NC(=O)NCCNC(=O)c4cccc(C(F)(F)F)c4)c3)cc2-c2ccncc2)ccc1Cl`, the growth with T-47D breast was 52.7%; with BT-549 breast, 14.2%; with MDA-MB-435 melanoma it was -41.6% (active); with SW-620 colon, 36.1%; with MCF7 breast it was 12.7%; in the test on HCT-116 colon it was 24.4%. Further, the growth in the test on HCC-2998 colon is 67.3%; with KM12 colon, 18.9%.
Take `Nc1c(Br)cc(Br)c2c1[nH]c(=O)c1ccccc12`: the growth was 39.2% with T-47D breast; 76.8% in the test on BT-549 breast; 93.3% in the test with MDA-MB-435 melanoma; 73.4% in the test with SW-620 colon; 22.1% in the test with MCF7 breast; 83.1% in the test with HCT-116 colon. Also, the growth is 87.5% in the test on HCC-2998 colon and 101% in the test on KM12 colon.
In the case of `Cn1c2ccccc2c2c3[nH][nH]c(=O)c3c3c4ccccc4[nH]c3c21`, the growth in the test with T-47D breast was 42.9%; in the test with BT-549 breast, 20.5%; in the test with MDA-MB-435 melanoma, 23.6%; in the test with SW-620 colon, 20.7%; in the test on MCF7 breast, 5.82% (active); with HCT-116 colon, -52.8% (active). In addition, the growth is 26.5% in the test on HCC-2998 colon and 10.7% in the test with KM12 colon.
With `Cc1ccc(NC(=S)NNC(=S)Nc2ccc(C)cc2)cc1`, the growth in the test with T-47D breast was 46.8%; in the test with BT-549 breast, 71.7%; in the test with MDA-MB-435 melanoma, -1.34% (active); in the test on SW-620 colon, 44.3%; in the test with MCF7 breast, 29.3%; in the test with HCT-116 colon, 34.5%. The growth with HCC-2998 colon was 68.9%; with KM12 colon it was 60.5%.
As to `NS(=O)(=O)Oc1ccc(NC(=O)C2CCCCCC2)cc1`, the growth in the test with T-47D breast is 90.7%; in the test on BT-549 breast, 104%; in the test on MDA-MB-435 melanoma it was 106%; with SW-620 colon, 106%; with MCF7 breast it was 97.7%; in the test with HCT-116 colon, 105%. The growth in the test on HCC-2998 colon and in the test with KM12 colon was 101% throughout.
Take `CC(=O)C1N=NCC1c1ccccc1` (stereo not given): the growth in the test on T-47D breast was 104%; in the test with BT-549 breast, 105%; in the test with MDA-MB-435 melanoma, 108%; with SW-620 colon it was 101%; in the test with MCF7 breast, 95.7%; with HCT-116 colon it was 100%. For the same molecule, the growth with HCC-2998 colon and with KM12 colon was 102% throughout.
With `COc1cc2cc(Oc3ccc(NC(=O)Nc4ccc(C(F)(F)F)cc4)cc3)c(C)nc2cc1OC`, the growth is 57.5% in the test with T-47D breast; 113% with BT-549 breast; 80.3% in the test with MDA-MB-435 melanoma; 75.3% in the test on SW-620 colon; 84.3% with MCF7 breast; 47.2% in the test with HCT-116 colon. The values for the growth with HCC-2998 colon and with KM12 colon were 94.8% and 64.4%, respectively.
With `CCOC(=O)c1sc2ncnc(Nc3ccc(NC(=O)Nc4ccc(Cl)cc4)cc3)c2c1C`, the growth with T-47D breast was 45.4%; in the test with BT-549 breast, 61.8%; in the test on MDA-MB-435 melanoma, 59.4%; with SW-620 colon, 63.7%; with MCF7 breast, 52.1%; in the test on HCT-116 colon, 17%. The growth in the test with HCC-2998 colon was 90.3%; in the test with KM12 colon, 55.3%.
In the case of `COc1cc(N)c2ncccc2c1SC`, the growth with T-47D breast is 93.1%; with BT-549 breast, 102%; in the test with MDA-MB-435 melanoma, 110%; with SW-620 colon it was 104%; with MCF7 breast, 104%; in the test with HCT-116 colon, 99.3%. Further, the growth in the test with HCC-2998 colon and in the test on KM12 colon was 102% in each case.
On to `C=CCn1c(SCC(=O)Nc2ccc(C(=O)/C=C/c3ccc(Cl)cc3)cc2)nnc1-c1cc(-c2ccccc2)nc2ccccc12`, for which the growth in the test with T-47D breast is 84.6%; in the test with BT-549 breast, 64.2%; in the test on MDA-MB-435 melanoma, 77.9%; in the test on SW-620 colon, 5.4% (active); in the test with MCF7 breast it was 12.2%; in the test on HCT-116 colon, -22.9% (active). The figures for the growth in the test with HCC-2998 colon and with KM12 colon were 87.4% and 76.5%, respectively.
